Counter-ions that a name gives are not always drawn.
Each molecule was assayed on hN + hpA co-culture (H1 iNGN2 human neurons + human primary astrocytes) (assay: presynaptic density (SYNAPSIN1 puncta per MAP2 neurite area), Z-score vs DMSO controls; higher = more presynaptic puncta (synapse-promoting)). Details: 3 µM; 72 h.
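Note: immunostained co-cultures imaged by high-content microscopy, Z-score per plate against mean and SD of 0.1% DMSO wells, compounds added on differentiation day 18, analysed day 21.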

SMILES	presynaptic density (Z-score)
COc1cc2c(cc1OC)CN(CCc1ccc(NC(=O)c3cc(OC)c(OC)cc3NC(=O)c3cnc4ccccc4c3)cc1)CC2 [Tariquidar]	-0.47
C[C@]12C=CC(=O)N[C@@H]1CC[C@@H]1[C@@H]2CC[C@]2(C)[C@@H](C(=O)Nc3cc(C(F)(F)F)ccc3C(F)(F)F)CC[C@@H]12 [Dutasteride]	-1.23
Nc1cccc(-c2cc3c(Oc4cccc(O)c4)ncnc3[nH]2)c1	0.148
COc1c(O)cc2c(c1O)[C@@H]1O[C@H](CO)[C@@H](O)[C@H](O)[C@H]1OC2=O	0.361
COc1cc2/c(=N/c3ccc(Br)cc3F)nc[nH]c2cc1OCC1CCN(C)CC1 [Vandetanib (ZD 6474)]	0.993
CS(=O)(=O)N1CCN(Cc2cc3nc(-c4cccc5[nH]ncc45)nc(N4CCOCC4)c3s2)CC1 [GDC 0941 bismesylate]	1.26
Cc1noc(-c2ccc(CSCCC(=O)O)cc2)c1NC(=O)OC(C)c1ccccc1Cl (stereo not drawn)	0.975
CC(C)c1c(C(=O)Nc2ccccc2)c(-c2ccccc2)c(-c2ccc(F)cc2)n1CC[C@@H](O)C[C@@H](O)CC(=O)O	-2.01
COc1cc(Nc2c(C#N)cnc3cc(OCCCN4CCN(C)CC4)c(OC)cc23)c(Cl)cc1Cl [Bosutinib (SKI 606)]	-1.36
CC(C)(C#N)c1cc(Cn2cncn2)cc(C(C)(C)C#N)c1	-0.628
Cc1cn([C@H]2C=C[C@@H](CO)O2)c(=O)[nH]c1=O [Stavudine (d4T)]	0.723
CCCCc1nc(Cl)c(CO)n1Cc1ccc(-c2ccccc2-c2nnn[nH]2)cc1 [Losartan Potassium (DuP 753)]	0.806
Nc1ccc(C(=O)O)c(O)c1 [Sodium 4-Aminosalicylate]	0.294
NC(=O)Nc1cc(-c2cccc(F)c2)sc1C(=O)N[C@H]1CCCNC1	0.58
N#Cc1c(O)c2c(-c3ccc(-c4ccccc4O)cc3)csc2[nH]c1=O	-1.26
Cc1cc(Nc2ncc(Cl)c(Nc3ccccc3S(=O)(=O)C(C)C)n2)c(OC(C)C)cc1C1CCNCC1	0.147
CC1(C)CCC(c2ccc(Cl)cc2)=C(CN2CCN(c3ccc(C(=O)NS(=O)(=O)c4ccc(N[C@H](CCN5CCOCC5)CSc5ccccc5)c(S(=O)(=O)C(F)(F)F)c4)cc3)CC2)C1	0.29
COc1cc(Br)c(Nc2nc(-c3c(C)nc4ncccn34)cs2)c(Br)c1	-2
C[C@]1(c2nc3c(C(N)=O)cccc3[nH]2)CCCN1 [Veliparib (ABT-888)]	0.43

SMILES	presynaptic density (Z-score)
Cc1cccc(CC(=O)N2CCc3c2ccc(-c2cn(C)c4ncnc(N)c24)c3F)n1	-0.752
COc1ccccc1N1CCN(CC(O)COc2cccc3ccccc23)CC1 (stereo not drawn)	-0.464
Nc1cccc2c1CN(C1CCC(=O)NC1=O)C2=O (stereo not drawn) [Lenalidomide]	1.39
O=c1ncccn1[C@@H]1O[C@H](CO)[C@@H](O)[C@H]1O [Zebularine]	-0.579
Cc1ccc(C(=O)N(CCCN)[C@@H](c2nc3cc(Cl)ccc3c(=O)n2Cc2ccccc2)C(C)C)cc1	-0.26
CC(C)NCC(O)COc1cccc2ccccc12 (stereo not drawn) [Propranolol HCl]	0.278
CC(C)N(CCCNC(=O)Nc1ccc(C(C)(C)C)cc1)C[C@H]1O[C@@H](n2cc(Br)c3c(N)ncnc32)[C@H](O)[C@@H]1O	-0.407
COc1cc2c(cc1OC)[C@@H]1Cc3ccc(OC)c(OC)c3CN1CC2 [Rotundine]	-0.985
O=C(NNc1ccccc1)c1ccncc1	-0.884
CCCC(=O)Nc1cccc(NC(=O)c2ccccc2Br)c1	-0.374
O=C(Nc1nc2cccc(-c3ccc(CN4CCS(=O)(=O)CC4)cc3)n2n1)C1CC1 [Filgotinib (GLPG0634)]	-0.645
NS(=O)(=O)c1ccc(NC(=O)Nc2ccc(F)cc2)cc1	0.585
COCCCC/C(=N\OCCN)c1ccc(C(F)(F)F)cc1 [Fluvoxamine maleate]	-0.239
CCN1CCCC1CNC(=O)c1cc(S(N)(=O)=O)ccc1OC (single isomer, unassigned; (-)) [(-)-Sulpiride]	-1.09
Cc1c(Cc2ccc3ccccc3n2)c2cc(F)ccc2n1CC(=O)O	-1.02
CN1CCC(CNc2ccc3ncc(-c4cccc(OC(F)(F)F)c4)n3n2)CC1	-2.44
CCOC(=O)N1CCC(=C2c3ccc(Cl)cc3CCc3cccnc32)CC1 [Loratadine]	1.78
CCc1cc(Nc2nccc(-c3c(-c4ccc(OC)c(C(=O)Nc5c(F)cccc5F)c4)nc4ccccn34)n2)c(OC)cc1N1CCC(N2CCN(S(C)(=O)=O)CC2)CC1	0.31
Cc1cc(C(C)(C)C)c(O)c(C)c1CC1=NCCN1 [Oxymetazoline HCl]	-0.235

Source: the supplement of paper PMC10121225
